Test results published in PubChem BioAssay (NCI).
This is part of a sample that, as a whole, favours compounds with a hit. Of some 79,000 tested, about 15% had one in any assay. Active and inactive are the calls of the source. Cut-off read from the data, not from the text of the source: active = growth inhibition above about 70%; inactive = the rest.

Columns and labels:
[1] = NCI Yeast Anticancer Drug Screen. Data for the mec2-1 strain (AID 157); conditions: S. cerevisiae mec2-1 strain, active compounds read high
Method in brief: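 Strain: mec2-1 (DNA repair/cell cycle alteration). Compound exposure, then growth measured; inhibition expressed relative to vehicle.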

[2] = NCI Yeast Anticancer Drug Screen. Data for the rad14 strain (AID 159);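 note: 0% = growth of vehicle-treated control cultures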; conditions: S. cerevisiae rad14 strain growth inhibition, active compounds read high
Method in brief: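 A mutant yeast strain defective in DNA damage repair is treated with compound; inhibition of its growth is scored against untreated, vehicle-exposed cultures.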

[3] = NCI Yeast Anticancer Drug Screen. Data for the sgs1 mgt1 strain (AID 161);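 note: 0% = growth of cultures given vehicle only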; conditions: S. cerevisiae sgs1 mgt1 strain, active compounds read high
Method in brief: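 Test agents were incubated with a DNA-repair-mutant yeast strain. Growth was then read and compared against vehicle-treated controls.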

[4] = NCI Yeast Anticancer Drug Screen. Data for the CLN2oe strain (AID 163);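 note: 0% = growth of vehicle-only control cultures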; conditions: S. cerevisiae CLN2oe strain, active compounds read high
Method in brief: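 Growth of a genetically modified yeast strain is measured after compound exposure and compared with cultures given vehicle alone.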

[5] = NCI Yeast Anticancer Drug Screen. Data for the cln2 rad14 strain (AID 165);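 note: 0% = growth equal to vehicle treated cultures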; conditions: S. cerevisiae cln2 rad14 strain, active compounds read high
Method in brief: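 Compounds are applied to the cln2 rad14 yeast strain, and growth is then compared with that of vehicle-treated cultures to give inhibition.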

[6] = NCI Yeast Anticancer Drug Screen. Data for the bub3 strain (AID 167); conditions: S. cerevisiae bub3 mutant strain, active compounds read high
Method in brief: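 Steps: expose the mutant yeast strain to compound; grow alongside vehicle-treated cultures; measure growth; express inhibition against the vehicle cultures.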

[7] = NCI Yeast Anticancer Drug Screen. Data for the wt2 strain (AID 169);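 note: 0% = growth of vehicle-treated yeast cultures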; conditions: S. cerevisiae wt2 strain growth inhibition, active compounds read high
Method in brief: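 This strain belongs to a panel of yeast strains with defined genetic alterations in DNA damage repair or cell cycle control. Compounds are applied, and growth inhibition is measured against vehicle-treated cultures.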

[8] = NCI Yeast Anticancer Drug Screen. Data for the mlh1 strain (AID 171);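 note: 0% = growth of vehicle-treated control cultures of the same strain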; conditions: S. cerevisiae mlh1 strain growth inhibition, active compounds read high
Method in brief: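 Growth of the mutant yeast strain after compound exposure, expressed as inhibition relative to vehicle-only controls.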

[9] = NCI Yeast Anticancer Drug Screen. Data for the sgs1 strain (AID 173);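 note: 0% = growth of vehicle-only control cultures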; conditions: S. cerevisiae sgs1 mutant, active compounds read high
Method in brief: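 Growth of a yeast strain bearing a defined genetic alteration is measured after compound treatment. Inhibition is expressed relative to vehicle-only controls.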

[10] = NCI Yeast Anticancer Drug Screen. Data for the mlh1 rad18 strain (AID 175); conditions: S. cerevisiae mlh1 rad18 strain growth inhibition, active compounds read high
Method in brief: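 Read-out is yeast growth inhibition, calculated against vehicle-only controls. The compound was applied to a strain engineered with DNA damage repair alterations.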

[11] = NCI Yeast Anticancer Drug Screen. Data for the rad18 strain (AID 177); conditions: S. cerevisiae rad18 mutant growth inhibition, active compounds read high
Method in brief: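 Growth of the mutant yeast strain after compound exposure, normalised to vehicle-only cultures.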

[12] = NCI Yeast Anticancer Drug Screen. Data for the rad52 strain (AID 147);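 note: 0% = growth of vehicle-treated control cultures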; conditions: S. cerevisiae rad52 mutant growth inhibition, active compounds read high
Method in brief: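 Compounds are applied to a genetically defined yeast strain lacking normal DNA damage repair, and inhibition of growth is expressed relative to cultures given vehicle only.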

[13] = NCI Yeast Anticancer Drug Screen. Data for the wt1 strain (AID 149);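 note: 0% = growth of vehicle-treated wt1 cultures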; conditions: S. cerevisiae wt1 strain (SPY 50644) growth inhibition, active compounds read high
Method in brief: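 Compounds are added to wt1 yeast cultures. Growth is then measured. Inhibition is expressed relative to vehicle-treated controls.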

[14] = NCI Yeast Anticancer Drug Screen. Data for the rad50EPP+ strain (AID 151);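 note: 0% = growth of vehicle-treated control cultures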; conditions: S. cerevisiae rad50 mutant strain, active compounds read high
Method in brief: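 Compounds were applied to the rad50EPP+ yeast strain, which bears a defined DNA repair alteration, and growth inhibition was determined relative to vehicle-treated cultures.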

[15] = NCI Yeast Anticancer Drug Screen. Data for the mgt1 strain (AID 153); conditions: S. cerevisiae mgt1 mutant growth inhibition, active compounds read high
Method in brief: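 Strain: mgt1 yeast, one of a set carrying defined DNA damage repair or cell cycle control alterations. Compound-treated growth compared with vehicle.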

[16] = NCI Yeast Anticancer Drug Screen. Data for the rad50 strain (AID 155);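 note: 0% = growth of vehicle-only cultures of the same strain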; conditions: S. cerevisiae rad50 strain growth inhibition, active compounds read high
Method in brief: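 Inhibition values express reduced yeast growth in compound-treated cultures relative to vehicle-treated controls.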

[17] = at 5.0 µM (retest, dose inferred, filed as 0.5)
[18] = at 50.0 µM (retest, dose inferred, filed as 5.0)

Measured: growth inhibition

CC(=O)N/N=C/C(C)(C)C(C)(C)/C=N/NC(C)=O
active: [3]; [18] 78% | [3]; at 50.0 µM 70% | [7]; at 100.0 µM 88% | [8]; at 100.0 µM 91% | [9]; at 100.0 µM 98% | [10]; [18] 82% | [11]; at 33.0 µM 81% | [11]; at 100.0 µM 93%
inactive: [1]; [17] 4% | [1]; at 11.0 µM 1% | [1]; at 33.0 µM 2% | [1]; [18] 39% | [1]; at 50.0 µM 19.2% | [1]; at 100.0 µM 11% | [2]; at 1.2 µM 3% | [2]; at 3.7 µM 2% | [2]; at 11.0 µM 7% | [2]; at 33.0 µM 39% | [2]; at 100.0 µM 54% | [3]; [17] 15% | [4]; at 1.2 µM 9% | [4]; at 3.7 µM 11% | [4]; at 11.0 µM 11% | [4]; at 33.0 µM 4% | [4]; at 100.0 µM 17% | [5]; [17] 2% | [5]; [18] 20% | [5]; at 50.0 µM 5.8% | [6]; at 1.2 µM -1% | [6]; at 3.7 µM -4% | [6]; [17] 0% | [6]; at 11.0 µM -4% | [6]; at 33.0 µM -7% | [6]; [18] 16% | [6]; at 50.0 µM 35.4% | [6]; at 100.0 µM 16% | [7]; at 1.2 µM -1% | [7]; at 3.7 µM -2% | [7]; at 11.0 µM 7% | [7]; at 33.0 µM 39% | [8]; at 1.2 µM -7% | [8]; at 3.7 µM -5% | [8]; at 11.0 µM -2% | [8]; at 33.0 µM 19% | [9]; at 1.2 µM -6% | [9]; at 3.7 µM -8% | [9]; at 11.0 µM 25% | [9]; at 33.0 µM 67% | [10]; [17] 11% | [10]; at 50.0 µM 59.4% | [11]; at 1.2 µM -10% | [11]; at 3.7 µM 1% | [11]; at 11.0 µM 39%

S=C(S)NN1CCOCC1
active: [12]; at 1.2 µM 84% | [14]; at 1.2 µM 96% | [14]; at 3.7 µM 80% | [14]; at 11.0 µM 86% | [14]; at 33.0 µM 84% | [14]; at 100.0 µM 89% | [16]; at 1.2 µM 87% | [16]; [17] 89% | [16]; at 50.0 µM 85.2% | [1]; at 1.2 µM 80% | [1]; at 50.0 µM 97.8% | [3]; [17] 92% | [3]; [18] 91% | [3]; at 50.0 µM 77.2% | [5]; [17] 83% | [5]; at 50.0 µM 87.5% | [6]; [17] 85% | [6]; [18] 70% | [6]; at 50.0 µM 96% | [8]; at 100.0 µM 72% | [9]; at 1.2 µM 84% | [10]; [17] 94% | [10]; [18] 92% | [10]; at 50.0 µM 86.8% | [11]; at 1.2 µM 87% | [11]; at 100.0 µM 72%
inactive: [12]; at 3.7 µM 68% | [12]; at 11.0 µM 35% | [12]; at 33.0 µM 38% | [12]; at 100.0 µM 50% | [13]; at 1.2 µM 43% | [13]; at 3.7 µM 29% | [13]; at 11.0 µM 35% | [13]; at 33.0 µM 51% | [13]; at 100.0 µM 60% | [15]; at 1.2 µM 52% | [15]; at 3.7 µM 39% | [15]; at 11.0 µM 30% | [15]; at 33.0 µM 21% | [15]; at 100.0 µM 18% | [16]; at 3.7 µM 57% | [16]; at 11.0 µM 29% | [16]; at 33.0 µM 23% | [16]; [18] 66% | [16]; at 100.0 µM 28% | [1]; at 3.7 µM 60% | [1]; [17] 65% | [1]; at 11.0 µM 32% | [1]; at 33.0 µM 28% | [1]; [18] -4% | [1]; at 100.0 µM 35% | [2]; at 1.2 µM 33% | [2]; at 3.7 µM 36% | [2]; at 11.0 µM 34% | [2]; at 33.0 µM 42% | [2]; at 100.0 µM 52% | [4]; at 1.2 µM 57% | [4]; at 3.7 µM 31% | [4]; at 11.0 µM 29% | [4]; at 33.0 µM 27% | [4]; at 100.0 µM 42% | [5]; [18] 22% | [6]; at 1.2 µM 69% | [6]; at 3.7 µM 59% | [6]; at 11.0 µM 31% | [6]; at 33.0 µM 7% | [6]; at 100.0 µM 8% | [7]; at 1.2 µM 64% | [7]; at 3.7 µM 31% | [7]; at 11.0 µM 26% | [7]; at 33.0 µM 34% | [7]; at 100.0 µM 31% | [8]; at 1.2 µM 63% | [8]; at 3.7 µM 30% | [8]; at 11.0 µM 30% | [8]; at 33.0 µM 34% | [9]; at 3.7 µM 47% | [9]; at 11.0 µM 39% | [9]; at 33.0 µM 54% | [9]; at 100.0 µM 50% | [11]; at 3.7 µM 67% | [11]; at 11.0 µM 67% | [11]; at 33.0 µM 50%

COc1ccc2sc3cccc(NCCN(C)C)c3c(=O)c2c1
inactive: [12]; at 1.2 µM -3% | [12]; at 3.7 µM -3% | [12]; at 11.0 µM -1% | [12]; at 33.0 µM 2% | [12]; at 100.0 µM 27% | [13]; at 1.2 µM 1% | [13]; at 3.7 µM 6% | [13]; at 11.0 µM 3% | [13]; at 33.0 µM 2% | [13]; at 100.0 µM 10% | [14]; at 1.2 µM 6% | [14]; at 3.7 µM 8% | [14]; at 11.0 µM 17% | [14]; at 33.0 µM 25% | [14]; at 100.0 µM 61% | [15]; at 1.2 µM -1% | [15]; at 3.7 µM -3% | [15]; at 11.0 µM -4% | [15]; at 33.0 µM -3% | [15]; at 100.0 µM 15% | [16]; at 1.2 µM 0% | [16]; at 3.7 µM 1% | [16]; [17] -14% | [16]; at 11.0 µM 2% | [16]; at 33.0 µM 7% | [16]; [18] -10% | [16]; at 50.0 µM 25.2% | [16]; at 100.0 µM 31% | [1]; at 1.2 µM 3% | [1]; at 3.7 µM 4% | [1]; [17] -3% | [1]; at 11.0 µM 6% | [1]; at 33.0 µM 9% | [1]; [18] 3% | [1]; at 50.0 µM -4.1% | [1]; at 100.0 µM 12% | [2]; at 1.2 µM -1% | [2]; at 3.7 µM -1% | [2]; at 11.0 µM -1% | [2]; at 33.0 µM 9% | [2]; at 100.0 µM 33% | [3]; [17] -9% | [3]; [18] 38% | [3]; at 50.0 µM 54.6% | [4]; at 1.2 µM -3% | [4]; at 3.7 µM -10% | [4]; at 11.0 µM -4% | [4]; at 33.0 µM -4% | [4]; at 100.0 µM 17% | [5]; [17] 3% | [5]; [18] 6% | [5]; at 50.0 µM 31.6% | [6]; at 1.2 µM -4% | [6]; at 3.7 µM -3% | [6]; [17] 9% | [6]; at 11.0 µM -3% | [6]; at 33.0 µM -1% | [6]; [18] 5% | [6]; at 50.0 µM -4.65% | [6]; at 100.0 µM 1% | [7]; at 1.2 µM 0% | [7]; at 3.7 µM -2% | [7]; at 11.0 µM 0% | [7]; at 33.0 µM -1% | [7]; at 100.0 µM 8% | [8]; at 1.2 µM -1% | [8]; at 3.7 µM 2% | [8]; at 11.0 µM 3% | [8]; at 33.0 µM 4% | [8]; at 100.0 µM 18% | [9]; at 1.2 µM 2% | [9]; at 3.7 µM 1% | [9]; at 11.0 µM 3% | [9]; at 33.0 µM 2% | [9]; at 100.0 µM 16% | [10]; [17] -1% | [10]; [18] -9% | [10]; at 50.0 µM 67.3% | [11]; at 1.2 µM 0% | [11]; at 3.7 µM 0% | [11]; at 11.0 µM 2% | [11]; at 33.0 µM 9% | [11]; at 100.0 µM 27%
